Laboratory results published in PubChem BioAssay (Tox21).
Results filed as inconclusive are left out. The source made the active and inactive calls. The call rests on the fitted dose curve.

target: Muscarinic acetylcholine receptor M1 (Homo sapiens) (UniProt P11229); experiment: Cholinergic receptor muscarinic 1 (CHRM1) small molecule antagonists, cell-based qHTS assay (AID 1963588); conditions: CHRM1-CHO antagonist mode, calcium flux fluorescence; series mostly up to 61.5 µM; activity, negative = inhibition: at the top concentration; further: nearly all actives have a fitted effect of over 40% in size
Sequence (P11229 whole entry, looked up): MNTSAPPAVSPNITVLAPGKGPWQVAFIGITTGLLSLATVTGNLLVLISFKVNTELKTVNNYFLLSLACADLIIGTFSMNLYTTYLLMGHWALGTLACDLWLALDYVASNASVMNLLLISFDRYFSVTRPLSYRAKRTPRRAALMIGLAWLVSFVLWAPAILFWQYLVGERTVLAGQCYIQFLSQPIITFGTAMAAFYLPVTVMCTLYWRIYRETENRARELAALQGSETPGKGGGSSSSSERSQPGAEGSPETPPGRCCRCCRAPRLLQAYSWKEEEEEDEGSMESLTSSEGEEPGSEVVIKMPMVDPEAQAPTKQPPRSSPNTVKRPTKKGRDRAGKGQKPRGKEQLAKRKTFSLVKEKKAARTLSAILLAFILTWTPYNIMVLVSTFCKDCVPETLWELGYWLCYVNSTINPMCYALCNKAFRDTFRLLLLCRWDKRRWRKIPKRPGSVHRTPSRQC
Excerpt: National Center for Advancing Translational Sciences [NCATS]
Division of Preclinical Innovation [DPI]
U.S. Environmental Protection Agency [EPA]
National Institutes of Environmental Health Sciences [NIEHS]
National Toxicology Program [NTP]
U.S. Food and Drug Administration [FDA]
The CHRM1 is a muscarinic receptor. This receptor plays a crucial role in learning and memory processes and has long been identified as a promising therapeutic target for the improvement of cognitive decline in Alzheimer's disease (AD). The CHRM1-CHO cell line stably expressing human muscarinic acetylcholine receptor M1 (CHRM1) can be used for screening agonists and antagonists of interactions between CHRM1 and its ligands. The CHRM1-CHO Calcium Flux Assay is a homogeneous fluorescence-based assay for detecting the intracellular calcium level using FDSS kinetic plate reader system.
Tox21 Assay Protocol Summary:
CHRM1-CHO cells were dispensed at 1000 cells/3uL/well in 1536-well black-clear bottom plates using a Multidrop Dispenser. After the assay plates were incubated at a 37 C/5% CO2 incubator for 18 h, 3 uL of Dye Loading Buffer was transferred to the assay plate by a Flying Reagent Dispenser. The assay plates were incubated at 37 C for 1h. For antagonist mode, 23 nL of compounds dissolved in DMSO, positive controls or DMSO only was transferred to the assay plate by a pin tool. After 5 min incubation at room temperature, 1.5 uL of acetylcholine at 50nM was added to each well. The fluorescence intensity in the plates was measured using FDSS 7000EX kinetic plate reader for 3 min at 1 sec intervals. Each test compound was measured at 15 concentrations in three independent runs.
On the % scale 0 is the no-effect control and ±100 the full control effect; potency means the concentration at half of the fitted maximal effect.

SMILES | activity, negative = inhibition | Potency
Cc1onc(-c2c(Cl)cccc2Cl)c1C(=O)Cl | 11% [at 28.3 µM] (inactive) | 
COC(=O)NCCC[Si](OC)(OC)OC | 16.4% (inactive) | 
CCN(C(=O)N(CC)c1ccccc1)c1ccccc1 | -1.19% (inactive) | 
O=[N+]([O-])c1cc(N(CCO)CCO)ccc1NCCO |  | inactive
COc1ccc(S(=O)(=O)N2C(=O)[C@@](c3ccccc3OC)(N3C[C@H](O)C[C@H]3C(=O)N(C)C)c3cc(Cl)ccc32)c(OC)c1 | 1.71% (inactive) | 
CCCCOC(=O)c1ccccc1 | 11.8% (inactive) | 
Nc1ccc2ccccc2c1S(=O)(=O)O | -18.6% (inactive) | 
Oc1cc2ccccc2c2ccccc12 | -11.3% (inactive) | 
CC1=C(Br)C(=O)C(Br)=C/C1=C(/c1ccccc1S(=O)(=O)O)c1cc(Br)c(O)c(Br)c1C | 28.5% [at 28.3 µM] (inactive) | 
O=C1CCCc2c1cc1ccc3cccc4ccc2c1c34 | -20.7% (inactive) | 
CC(=O)c1ccccc1[N+](=O)[O-] | 7.95% (inactive) | 
O=C(O)/C=C/c1ccc(O)c(O)c1 | -20.6% (inactive) | 
CC(CCc1ccc2c(c1)OCO2)NN (stereo not given) | -1.06% [at 28.3 µM] (inactive) | 
CCCNCCC | 5% (inactive) | 
CCCCN1C(=O)[C@@H]([C@H](O)C2CCCCC2)NC(=O)C12CCN(Cc1ccc(Oc3ccc(C(=O)O)cc3)cc1)CC2 | 2.36% (inactive) | 
CC1CCC(CO)CC1 (stereo not given) | -2.83% (inactive) | 
Cc1ccc(N)cc1O | 3.51% (inactive) | 
CCCCCCCCCCCCSCCOCCO | 0.936% [at 28.3 µM] (inactive) | 
CO[Si](C)(OC)OC | 17.3% (inactive) | 
COC(C)(C)OC | 46.9% (inactive) | 

SMILES | activity, negative = inhibition | Potency
CCCCC(CC)CNCC(CC)CCCC (stereo not given) | -14.4% (inactive) | 
CCCCCCCC1CCC(=O)O1 (stereo not given) | -14.9% (inactive) | 
COc1cccc2c1C(=O)c1c(O)c3c(c(O)c1C2=O)C[C@@](O)(C(=O)CO)C[C@@H]3O[C@H]1C[C@H](N)[C@H](O[C@@H]2CCCCO2)[C@H](C)O1 | -5.08% [at 28.3 µM] (inactive) | 
CN(C)CCOC(c1ccccc1)c1ccc(Br)cc1 (stereo not given) |  | 3.65 µM (active)
Cc1c(Cl)c(=O)oc2cc(O)ccc12 | 4.49% (inactive) | 
O=C(CC(=O)c1ccccc1)c1ccccc1 | 13.4% (inactive) | 
Cc1ccc(N)cc1S(=O)(=O)O | 5.67% (inactive) | 
Cc1[nH]c(C)c(Cl)c(=O)c1Cl | 9.6% [at 12.6 µM] (inactive) | 
O=C1OC(=O)c2c(Br)c(Br)c(Br)c(Br)c21 | 19% (inactive) | 
CNC(=O)C(c1ccccc1)c1ccccc1 | -5.71% (inactive) | 
N#Cc1nc(Cl)c(Cl)c(Cl)c1Cl | -7.83% (inactive) | 
Cc1onc(-c2c(Cl)cccc2Cl)c1C(=O)N[C@@H]1C(=O)N2[C@@H]1SC(C)(C)[C@@H]2C(=O)O | 64.2% [at 28.3 µM] (inactive) | 
CC(Cc1ccccc1)(NC(=O)CN)c1ccccc1 (stereo not given) | 9.68% [at 28.3 µM] (inactive) | 
O=CN(CCO)CCO | 16.6% (inactive) | 
CCc1cccc2c(CCO)c[nH]c12 | -1.72% [at 28.3 µM] (inactive) | 
Cc1c(N)cccc1N | 7.38% (inactive) | 
CCN1C=CN(C)C1C (stereo not given) | -20.8% (inactive) | 
Clc1sc(Cl)c(Cl)c1Cl | -5.85% (inactive) | 
Cc1ccccc1Br | 1.52% (inactive) | 
C=CC(=O)OCCC#N | -2.69% (inactive) | 
